Structures can show the parent of a compound that is named as a salt.
Legend:
Assay in all cases: Euclidean distance of Cell Painting phenotypic profile (signed KS, 77 features) to DMSO centroid (dimensionless distance); 5 or 10 uM (library dependent); higher = stronger phenotypic change vs DMSO (phenoactivity)
Conditions in all cases: 48 h
[1] = tested on: 786-O
How it was run: (§1)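 Stained cells were imaged confocally at 20X with 9 fields per well, after 48 h of exposure to library compounds at 10 or 5 uM (set by library; 0.1% DMSO final). The cells were five cancer lines and a healthy fibroblast line. From the images, Harmony extracted 77 features, each expressed as a signed Kolmogorov-Smirnov statistic relative to same-plate vehicle wells. Phenoactivity is measured as Euclidean distance to the median vehicle profile, using plate-position-corrected, correlation-weighted profiles averaged across replicates at the top dose.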

[2] = tested on: A549
How it was run: as §1

[3] = tested on: DU145
How it was run: as §1

[4] = tested on: FB
How it was run: as §1

[5] = tested on: HEPG2
How it was run: as §1

[6] = tested on: OVCAR4
How it was run: as §1

Row | Structure (SMILES) | Euclidean distance [1] | Euclidean distance [2] | Euclidean distance [3] | Euclidean distance [4] | Euclidean distance [5] | Euclidean distance [6]
1 | CNCCc1ccccn1 [Betahistine] | 1.31 | 0.763 | 0.72 | 1.01 | 0.628 | 0.854
2 | O=C(N/N=C/c1ccc([N+](=O)[O-])o1)c1ccc(O)cc1 [Nifuroxazide] | 1.64 | 1.52 | 0.846 | 1.33 | 2.82 | 1.2
3 | O=C(Nc1cccnc1)N1CCC(Cc2cccc(Oc3ccc(C(F)(F)F)cn3)c2)CC1 | 0.844 | 1.34 | 0.774 | 0.825 | 1.94 | 0.736
4 | NC(=S)N/N=C/c1ncccc1N [Triapine] | 3.56 | 2.65 | 3.67 | 3.09 | 2.83 | 3.6
5 | C=C1C[C@@]2(O)O[C@@]3(C[C@H]2C(C)C)[C@@H](C)CC[C@@H]13 [Curcumol] | 1.06 | 1.43 | 0.943 | 1.3 | 0.814 | 1.43
6 | CC(C)(Oc1ccc(C2CC2(Cl)Cl)cc1)C(=O)O (configuration not stated) [Ciprofibrate] | 1.02 | 0.831 | 0.853 | 0.589 | 0.698 | 1.05
7 | NC[C@H]1CC[C@H](C(=O)O)CC1 [Tranexamic Acid] | 1.31 | 0.903 | 0.735 | 0.672 | 1.31 | 1.09
8 | Cc1cc(C(C)Nc2ccccc2)c2nc(N3CCOCC3)cc(=O)n2c1 (configuration not stated) | 1.4 | 1.16 | 1.61 | 1.62 | 1.29 | 2.37
9 | CN(C)CCc1c[nH]c2ccc(Cn3cncn3)cc12 [Rizatriptan Benzoate] | 1.43 | 1.08 | 1.46 | 2.54 | 1.06 | 2.42
10 | O=C(O)CC(O)(CC(=O)O)C(=O)O [Citric acid] | 0.88 | 0.725 | 1.02 | 0.899 | 0.774 | 0.991
11 | Cn1c(=O)cc(N2CCC[C@@H](N)C2)n(Cc2cc(F)ccc2C#N)c1=O [Trelagliptin succinate] | 0.808 | 1.21 | 1.04 | 1.06 | 0.54 | 1.49
12 | O=C1NC(=O)C(=Cc2ccc(-c3ccc(F)cc3)o2)S1 (stereo in doubt) | 1.04 | 0.938 | 1.43 | 1.29 | 0.808 | 1.33
13 | COc1cccc2c1C(=O)c1c(O)c3c(c(O)c1C2=O)C[C@@](O)(C(C)=O)C[C@@H]3O[C@H]1C[C@H](N)[C@H](O)[C@H](C)O1 [Daunorubicin HCl] | 5.05 | 5.5 | 5.6 | 4.91 | 4.88 | 5.41
14 | COc1ccc(C2CNC(=O)C2)cc1OC1CCCC1 (configuration not stated) [Rolipram] | 1.65 | 1.51 | 0.853 | 0.861 | 1.13 | 1.44
15 | O=C(NCCS(=O)(=O)c1ccc(C(F)(F)F)cn1)c1ccc(Cl)cc1 | 0.975 | 1.54 | 1.57 | 0.817 | 0.723 | 1.18
16 | N[C@@H](Cc1c[nH]c2ccccc12)C(=O)O [L-Tryptophan] | 0.689 | 1.11 | 0.644 | 0.569 | 0.851 | 1.36
17 | N#CC[C@H](C1CCCC1)n1cc(-c2ncnc3[nH]ccc23)cn1 | 2.03 | 1.27 | 1.36 | 1.23 | 0.819 | 0.709
18 | CN(N=O)C(=O)NC1C(O)OC(CO)C(O)C1O (configuration not stated) [Streptozotocin (STZ)] | 1.35 | 0.706 | 0.768 | 1.26 | 0.501 | 1.16
19 | CCCCC(C)(O)C/C=C/[C@H]1[C@H](O)CC(=O)[C@@H]1CCCCCCC(=O)OC (mixture of isomers) [Misoprostol] | 1.2 | 0.849 | 1.06 | 1.07 | 0.553 | 1.08
20 | CC/C=C(\C(=O)N[C@@H]1C(=O)N2C(C(=O)OCOC(=O)C(C)(C)C)=C(COC(N)=O)CS[C@H]12)c1csc(N)n1 [Cefcapene Pivoxil Hydrochloride] | 1.24 | 0.833 | 2.69 | 0.746 | 0.54 | 0.898
21 | COC(=O)Nc1nc2cc(C(=O)c3ccc(F)cc3)ccc2[nH]1 [Flubendazole] | 2.74 | 2.91 | 3.24 | 2.46 | 2.16 | 3.1
22 | O=C(O)c1ccccc1 [Benzoic Acid] | 1.39 | 1.16 | 1.58 | 0.886 | 1.6 | 0.868
23 | Oc1c(I)cc(Cl)c2cccnc12 [Clioquinol] | 1.29 | 1.03 | 1.05 | 1.37 | 0.894 | 1.24
24 | c1ccc(NCc2ccc(CNc3ccccn3)cc2)nc1 | 0.787 | 1.08 | 0.956 | 1.09 | 0.936 | 1.15

Row | Structure (SMILES) | Euclidean distance [1] | Euclidean distance [2] | Euclidean distance [3] | Euclidean distance [4] | Euclidean distance [5] | Euclidean distance [6]
25 | CN1C(C(=O)Nc2ccccn2)=C(O)c2ccccc2S1(=O)=O [Piroxicam] | 0.732 | 0.909 | 0.966 | 0.725 | 1.06 | 0.704
26 | CN[C@@H]1[C@@H](O[C@H]2O[C@H](CO)[C@@H](N)[C@H](O)[C@H]2O)OC2C[C@@H](N)[C@@H](O[C@H]3[C@H](O)[C@@H](O)[C@H](N)C[C@@H]3N)OC2[C@@H]1O (some centres not stated) [Apramycin Sulfate] | 1.51 | 0.794 | 0.965 | 1.27 | 0.895 | 1.19
27 | N=C(N)Nc1ccc(C(=O)Oc2ccc3cc(C(=N)N)ccc3c2)cc1 [Nafamostat Mesylate] | 1.58 | 1.62 | 1.06 | 1.02 | 0.93 | 1.24
28 | O=C(C=Cc1ccccc1)NC(NC(=S)Nc1ccc(Cl)cc1)C(Cl)(Cl)Cl (configuration not stated) | 1.51 | 2.16 | 1.33 | 1.53 | 2.23 | 1.08
29 | CCOc1ccccc1OCCN[C@H](C)Cc1ccc(OC)c(S(N)(=O)=O)c1 [Tamsulosin] | 1.91 | 1.28 | 1.73 | 1.01 | 1.38 | 1.6
30 | CC(C)(C)CC(C)(C)c1ccc(OCCOCC[N+](C)(C)Cc2ccccc2)cc1 [Benzethonium Chloride] | 3.02 | 2.7 | 2.15 | 1.82 | 2.43 | 2.37
31 | Nc1nnc(-c2cccc(Cl)c2Cl)c(N)n1 [Lamotrigine] | 0.851 | 1.05 | 0.825 | 1.12 | 0.712 | 1.42
32 | CC1(C)CC(=O)c2c(C(F)(F)F)nn(-c3ccc(C(N)=O)c(N[C@H]4CC[C@H](OC(=O)CN)CC4)c3)c2C1 | 3.85 | 3.38 | 3.89 | 3.31 | 3.05 | 2.62
33 | O=NN(CCCl)C(=O)NCCCl [Carmustine] | 1.97 | 0.741 | 1.29 | 0.896 | 0.515 | 0.875
34 | O=C(O)CNC(=O)c1ncc(-c2cccc(Cl)c2)cc1O [Vadadustat] | 1.08 | 1.97 | 2.71 | 1.67 | 0.8 | 2.35
35 | CC(/C=C/C(=O)NO)=C\[C@@H](C)C(=O)c1ccc(N(C)C)cc1 [Trichostatin A] | 3.62 | 4.26 | 3.19 | 4.05 | 3.58 | 3.53
36 | CC/C(=C(/CC)c1ccc(O)cc1)c1ccc(O)cc1 [Diethylstilbestrol] | 0.795 | 0.688 | 0.96 | 0.826 | 0.721 | 0.682
37 | CC(=O)OCC(=O)[C@H]1CC[C@H]2[C@@H]3CCC4=CC(=O)CC[C@]4(C)[C@H]3CC[C@]12C [Deoxycorticosterone acetate] | 0.997 | 0.852 | 0.854 | 1.02 | 0.569 | 1.51
38 | CSc1ccc2c(c1)N(CCC1CCCCN1C)c1ccccc1S2 (configuration not stated) [Thioridazine hydrochloride] | 2.83 | 2.98 | 2.37 | 3.14 | 3.33 | 2.62
39 | CO/N=C(\C(=O)N[C@@H]1C(=O)N2C(C(=O)OCOC(=O)C(C)(C)C)=C(/C=C\c3scnc3C)CS[C@H]12)c1csc(N)n1 [Cefditoren Pivoxil] | 1.06 | 0.732 | 1.67 | 1.03 | 2.12 | 1.5
40 | CC(=O)OCC1=C(C(=O)O)N2C(=O)[C@@H](NC(=O)CSC(=NC(C)C)NC(C)C)[C@H]2SC1 [Cefathiamidine] | 1.48 | 0.7 | 1.41 | 0.888 | 0.62 | 1.82
41 | C[C@@H](N)c1ccc(C(=O)Nc2ccnc3[nH]ccc23)cc1 | 1.87 | 3.06 | 3.16 | 3.73 | 2.26 | 2.05
42 | OC(CCN1CCCCC1)(c1ccccc1)C1CCCCC1 (configuration not stated) [Trihexyphenidyl hydrochloride] | 1.04 | 1.1 | 0.794 | 0.849 | 1.17 | 2.16
43 | OCc1ccc(Cl)cc1Cl [2.4-dichlorobenzyl alcohol] | 0.68 | 0.36 | 1.13 | 0.663 | 0.329 | 1.56
44 | O=C(c1ccc(NS(=O)(=O)c2cccc3cccnc23)cc1)N1CCN(CC2CC2)CC1 [Mitapivat] | 1.26 | 0.913 | 1.1 | 1.04 | 1.09 | 1.47
45 | C[C@]12C=CC(=O)C=C1CC[C@@H]1[C@@H]2[C@@H](O)C[C@@]2(C)[C@H]1CC[C@]2(O)C(=O)CO [Prednisolone] | 1.51 | 2.15 | 2.31 | 1.67 | 2.12 | 2.19
46 | CN(C)C(=O)Nc1cccc(-c2ccc(N(C)C)cc2)c1 [Atglistatin] | 1.31 | 1.47 | 1.1 | 0.894 | 0.548 | 1.33
47 | CC(C)(C)NCC(O)c1ccc(O)c(CO)c1 (configuration not stated) [Salbutamol Sulfate] | 1.57 | 0.928 | 1.27 | 0.735 | 1.31 | 1.78

From the supplement of paper PMC10127200
